Source: PubChem BioAssay (National Center for Advancing Translational Sciences (NCATS))
An excerpt weighted towards active compounds, which were near 3% of everything screened.
ALOX12 inh: Primary qHTS assay for inhibitors of human arachidonate 12S-lipoxygenase (ALOX12): Round 2 | AID 1671190, 2021 | Potency, µM (titrated, usually from 108 µM), for inactives: at the top dose activity change, negative = inhibition, actives largely listed as inhibitors | 1.1% of 580,000 active | purified 12hLO, xylenol orange hydroperoxide absorbance; active = well fitted inhibition curve with a large enough effect; inconclusive = small, poorly fitted or top-dose-only effect, or another doubt; inactive = no such curve, though single readings can be large or run the other way; note: potency is the fitted concentration of half-maximal effect; % is set by controls: 0 for no effect and ±100 for the full control effect
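Hydroperoxide product was detected by ferrous iron/xylenol orange as the 573 to 405 nm absorbance ratio. Arachidonic acid at 40 uM (final) was turned over for 30 min at room temperature by 150 nM human 12hLO, pH 7.0 Hepes buffer, after 15 min compound preincubation.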
LDHA block: qHTS assay for inhibitors of human lactate dehydrogenase. L-lactate dehydrogenase A chain (Homo sapiens), P00338. purified LDHA, NADH/diaphorase-resazurin fluorescence; stronger effect = lower value. activity change, % (values are at about 110 or 230 µM). 0.15% of 480,000 active; in the data active = activity change below about -30%; inconclusive = mostly about -25% to -30%;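 note: plate controls were DMSO wells for no effect and wells without enzyme for full effect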
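Resorufin fluorescence (ex540/em590), read at 0 and 20 min after diaphorase/resazurin addition, reports the NADH left after a 5 min room-temperature reaction of 2 nM human LDH5 with 0.06 mM NADH and 0.2 mM pyruvate.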
KCNH2 3.1 block: qHTS for Inhibitors of KCHN2 3.1: Mutant qHTS; 0.95% of 340,000 active; Potassium voltage-gated channel subfamily H member 2, brain isoform KCNH2 3.1 (human); U2OS KCNH2 3.1, thallium flux FluxOr; stronger effect = lower value; AID 720553, 2013; activity change, % (tested at about 1.8 µM);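 active = maximum activity change below -70%; inconclusive = maximum activity change from -70% to -50%; inactive = maximum activity change above -50%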;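 note: thallium influx rate constant from kinetic fluorescence after stimulation buffer; % is set by controls: 0 for no effect and ±100 for the full control effect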
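Thallium flux read-out: FluxOr dye with Red40 quencher in HBSS/HEPES, 45 min at RT. Rate constants from kinetic reads were normalized to positive and negative DMSO controls. Cells: U2OS virally expressing the 3.1 isoform.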
hERG WT inh: qHTS for Inhibitors of KCHN2 3.1: Wildtype qHTS | Voltage-gated inwardly rectifying potassium channel KCNH2 (Homo sapiens), Q12809 | activity change, % at 1.84 µM | 0.37% of 340,000 active | U2OS, BacMam KCNH2, thallium flux FluxOr; stronger effect = lower value;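 active = maximum activity change below -70%; inconclusive = maximum activity change between -70% and -50%; inactive = maximum activity change above -50%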; note: % is set by controls: 0 for no effect and ±100 for the full control effect
Target sequence (Q12809 whole entry, looked up): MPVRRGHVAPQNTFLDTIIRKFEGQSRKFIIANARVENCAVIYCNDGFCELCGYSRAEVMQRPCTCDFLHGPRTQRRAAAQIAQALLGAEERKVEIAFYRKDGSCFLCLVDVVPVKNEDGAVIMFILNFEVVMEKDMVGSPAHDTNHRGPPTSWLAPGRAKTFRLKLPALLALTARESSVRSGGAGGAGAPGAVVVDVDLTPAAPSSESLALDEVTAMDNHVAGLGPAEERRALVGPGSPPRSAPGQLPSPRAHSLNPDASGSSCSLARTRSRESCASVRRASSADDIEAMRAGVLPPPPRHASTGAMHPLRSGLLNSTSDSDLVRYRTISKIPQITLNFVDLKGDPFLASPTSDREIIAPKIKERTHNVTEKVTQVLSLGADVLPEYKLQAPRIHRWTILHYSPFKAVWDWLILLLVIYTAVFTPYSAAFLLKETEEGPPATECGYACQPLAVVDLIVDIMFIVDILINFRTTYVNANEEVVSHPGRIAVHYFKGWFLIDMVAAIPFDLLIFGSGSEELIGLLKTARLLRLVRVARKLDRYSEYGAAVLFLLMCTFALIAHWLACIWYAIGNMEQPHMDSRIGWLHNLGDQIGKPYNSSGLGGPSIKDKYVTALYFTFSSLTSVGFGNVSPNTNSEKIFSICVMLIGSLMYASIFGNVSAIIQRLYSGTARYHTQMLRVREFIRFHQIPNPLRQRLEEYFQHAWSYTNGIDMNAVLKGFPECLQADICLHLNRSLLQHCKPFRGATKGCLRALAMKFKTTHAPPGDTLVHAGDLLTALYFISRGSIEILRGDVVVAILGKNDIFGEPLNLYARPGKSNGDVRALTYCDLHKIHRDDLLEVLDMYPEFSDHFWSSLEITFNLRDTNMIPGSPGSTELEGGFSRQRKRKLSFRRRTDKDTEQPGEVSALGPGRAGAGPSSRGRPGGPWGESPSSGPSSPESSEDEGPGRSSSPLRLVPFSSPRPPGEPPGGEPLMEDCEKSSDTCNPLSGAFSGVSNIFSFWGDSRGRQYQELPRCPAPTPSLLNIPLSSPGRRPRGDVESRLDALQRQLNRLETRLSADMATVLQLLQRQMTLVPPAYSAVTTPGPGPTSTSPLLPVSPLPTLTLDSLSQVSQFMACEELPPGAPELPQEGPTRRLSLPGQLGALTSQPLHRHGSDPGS
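U2OS cells transduced with wild-type KCNH2 virus are loaded with FluxOr dye for 45 min, and thallium flux is measured in kinetic reads before and after stimulation buffer. Rate constants are normalized to DMSO controls.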
ClpP mod: qHTS Assay for Activators of ClpP | purified B. subtilis ClpP, FRET peptide cleavage, 20 min | Potency, µM (doses to about 57.5 µM), without a hit: at the highest dose activity change, negative = active | 1.9% of 340,000 active; active = well fitted falling curve with a large enough effect; inconclusive = small, poorly fitted or top-dose-only effect; inactive = no such curve, though single readings can be large or run the other way; note: potency is the fitted concentration of half-maximal effect; the source files actives as falling curves though it sought activators and does not explain the sign; nearly all actives have a fitted effect of over 65% in size
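Purified B. subtilis ClpP, 10 microg/mL final in Tris/HCl pH8 with KCl, BSA, glycerol and Tween-20, cleaved an Abz/nitrotyrosine-quenched decapeptide. Fluorescence (ex 320, em 430) was read at 0 and 20 min at room temperature. Delta was normalized to 5.8 microM ADEP and DMSO/no-enzyme controls.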
Chronic BCR inh: qHTS Assay to Find Inhibitors of Chronic Active B-Cell Receptor Signaling; AID 493014, 2011; Potency, µM (top dose mostly 46.1 µM), without a hit: at the top dose activity change, negative = inhibition, most hits filed as inhibitors; ABC-DLBCL IkBa-CBG/CBR reporter, luminescence ratio, 4 h; 0.05% of 340,000 active; active = well fitted inhibition curve with a large enough effect in the signal ratio, with a control signal flat, not every such curve was filed as active; inconclusive = small, poorly fitted or top-dose-only effect, or effect the other way, or a change in a side signal; the % refers to the signal ratio;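 note: potency is the fitted concentration of half-maximal effect; plate controls were basal doxycycline-induced cells for no effect and cells given 10 µM MG132 for full effect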
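TMD8 ABC-DLBCL cells carrying doxycycline-inducible green luciferase fused to IkappaBalpha plus unfused red luciferase were exposed to compounds (up to 46 uM) for 4 hrs at 37C. Activity came from the overlap-corrected green/red luminescence ratio.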
* = called active by the depositor; ? = inconclusive; / = not tested or not shown; [ ] = another dose, or the depositor's remark.

SMILES | ALOX12 inh | LDHA block | KCNH2 3.1 block | hERG WT inh | ClpP mod | Chronic BCR inh
C[S+](=O)([O-])N1Cc2ccccc2CC2(CCN(CCc3ccccc3)C2)C1 (stereo not given) | 5.6%[6.33 µM] | / | / | / | / | /
CCOc1ccccc1N1CCN(C(=O)C2c3ccccc3Oc3ccccc32)CC1 | 12.8% | -1.9 | -1.9 | 19.3 | -1.8% | -13.8%
CC(=O)Nc1nc2n(n1)C(c1ccc(Cl)cc1)C=C(c1ccc(Cl)cc1)N2 (stereo not given) | ? | -2.4 | / | / | / | /
Cc1cccc(CNC(=O)CSc2nc3ccccc3nc2C)c1 | ? | 4.4 | / | / | / | /
Cc1ccc(C(=O)Nc2nnc(NC(=S)Nc3ccccc3)s2)cc1 | 39.8µM* | -9.0 | -18.0 | -20.4 | -0.8% | -26.4%
CC(C)NC(=O)NC(=O)CN1C(=O)NC2(CCc3ccccc3C2)C1=O (stereo not given) | -10.6% | -3.2 | 20.3 | 4.3 | / | 0.7%
CCCOc1c(Br)cc(/C=C/C(=O)c2ccc(O)c(OC)c2)cc1OC | ? | -6.5 | / | / | / | /
COc1ccccc1N1C(=O)C2CC=CC(C)C2C1=O (stereo not given) | 0.0% | -3.6 | -2.7 | -6.7 | 3.16µM* | 1.8%
COc1ccccc1NC(=O)Cc1csc(NC(=S)Nc2ccc(C)cc2)n1 | 10µM* | -15.3 | -5.3 | -13.8 | -4.7% | ?
O=C(Nc1cccc2cccnc12)c1ccc(Cl)c(Cl)c1 | -18.1% | 9.9 | / | / | / | /
COc1ccc2nc(Nc3ccc4c(c3)OCO4)sc2c1 | ? | -4.7 | -9.6 | -1.2 | 0.2% | ?
O=C1c2cc(N3CCOCC3)nc(-c3ccccc3)c2CN1Cc1ccccc1 | -4.6%[176 µM] | / | / | / | / | /
Cc1ccccc1C(C)NC(=O)CN1CCN(c2ccc([N+](=O)[O-])c3cnccc23)CC1 (stereo not given) | -8.0% | 36.4 | / | / | / | /
COc1ccc(OC)c(/C=C(\C#N)C(=O)Nc2cc(C(F)(F)F)ccc2Cl)c1 | -29.3% | -6.7 | / | / | / | /
CCCCC1OC2(C)OC(=N)C1(C#N)C(C#N)(C#N)C2c1ccccc1 (stereo not given) | ? | 7.6 | -14.4 | -3.6 | 31.6µM* | 6.7%
CCc1ccccc1NC(=O)COC(=O)c1ccc2ccccc2n1 | -20.1% | 2.7 | / | / | / | /
O=C1c2ccccc2NC2(CCCC2)N1O | ? | 6.2 | -7.7 | -0.3 | -2.5% | -24.9%
O=C(NCc1ccccc1Cl)c1cc2c(s1)-c1ccccc1SC2 | 16.6% | -7.6 | / | / | 25.1µM* | /
O=C(/C=C/c1c(F)cccc1Cl)NCc1ccco1 | 7.2% | -4.5 | 0.2 | -4.7 | 10µM* | 0.8%
COc1ccc(Nc2ncc(C(=O)Nc3cc(Cl)c(OC)cc3OC)c3ccccc23)cc1 | -22.1% | -3.6 | / | / | ? | /
COC(=O)c1ccc(NC(=O)c2ccc3c(c2)C(=O)N(C)C3=O)cc1 | -4.1% | -6.0 | 11.0 | -22.0 | 11.2µM* | 1.8%
COc1cc(OC)c2c(-c3cccc(/C=C/c4ccc(F)cc4)c3)cc(=O)oc2c1 | -29.9% | -0.6 | -19.2 | -152.8* | ? | ?
CC1C2(C)OC(=N)C(C#N)(C(C)O2)C1(C#N)C#N (stereo not given) | / | 0.3 | 3.2 | -6.8 | / | 2.5%
O=S(=O)(Nc1ccc(O)c2ccccc12)c1cccs1 | 31.6µM* | 28.4 | 20.2 | 1.9 | -0.5% | ?
O=C(Cc1ccc([N+](=O)[O-])cc1)NCc1ccccc1Cl | -12.3% | -2.0 | -24.1 | 1.7 | 11.2µM* | -0.2%
Cc1ccc(CNS(=O)(=O)c2c(C)nc3sc(C)cn3c2=O)cc1 | -17.1% | -6.6 | / | / | 28.2µM* | /
CSc1ccccc1NC(=O)COc1ccc(Cl)cc1C | -12.4% | -3.9 | -1.6 | 1.3 | 0.5% | -18.9%
